Measured values from PubChem BioAssay (NCATS).
Values joined by “and” are separate entries in the source; they are usually repeats but may differ in a detail not shown here. Equal values may be shown once. Inconclusive results are not listed. Some structures have more than one record in an assay (separate samples or runs), and their calls can disagree. Active and inactive are the calls of the source. Unless noted, calls come from the whole dose curve; as a rule, active = well fitted curve in the direction sought with a large enough effect; inconclusive = small, poorly fitted or top-dose-only effect, or another doubt; inactive = no such curve, though single readings can be large; an effect the other way counts as inactive or inconclusive.

What was measured:
[1] = target: Cytochrome P450 3A4 (Homo sapiens) (UniProt P08684); assay: qHTS Assay for Activators of Cytochrome P450 3A4 (AID 885); note: nearly all actives have a fitted effect of over 65% in size; note: potency is the fitted concentration of half-maximal effect
Method in brief: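 Quantitative HTS format: compounds preincubated with 20nM human CYP3A4 and Luciferin-PPXE substrate at KM, reaction started by NADPH regeneration, stopped after 60 min, luciferase luminescence read 20 min later.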

[2] = Primary qHTS for small molecule stabilizers of the endoplasmic reticulum resident proteome: Secreted ER Calcium Modulated Protein (SERCaMP) assay (AID 1508630); note: % is set by controls: 0 for no effect and ±100 for the full control effect
Method in brief: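 GLuc-SERCaMP-expressing SH-SY5Y cells, pretreated 16 h with compound, are challenged with thapsigargin to empty ER calcium stores; after 4 h, coelenterazine is added directly to the medium and luminescence is imaged.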

[3] = target: Cytochrome P450 1A2 (Homo sapiens) (UniProt P05177); assay: p450-cyp1a2 (AID 410; calls by dose curve; note: potency is the fitted concentration of half-maximal effect;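 for activity change, negative = inhibition: -100% = full effect of reference inhibitor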)
Method in brief: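 Luminescent readout of luciferin formed from Luciferin-ME by human CYP1A2; data normalized against complete inhibition by 57 uM furafylline. Enzyme 20nM, substrate 100uM at Km, 100mM KPO4 buffer, 60 min reaction at room temperature.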

[4] = target: Glucocorticoid receptor (Homo sapiens) (UniProt P04150); assay: GR-GFP Redistribution (AID 450;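 active = compounds whose dose series gives a full or clear partial fitted curve of increased nuclear translocation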; note: potency is the fitted concentration of half-maximal effect); settings: U2OS GR-GFP nuclear translocation, laser cytometry, 2 h
[5] = target: Glucocorticoid receptor (Homo sapiens) (UniProt P04150); assay: GR-EFC Redistribution (AID 451; calls by dose curve; note: potency is the fitted concentration of half-maximal effect); settings: CHO-K1 GR-EFC translocation, beta-gal luminescence, 2 h
Method in brief: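 CHO-K1 cells stably expressing nuclear-localized β-gal enzyme acceptor and GR fused C-terminally to the enzyme donor fragment; ligand-driven nuclear translocation restores β-gal by complementation. Compounds titrated up to 46 uM final, 2 h at 37 °C; luminescence read.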

[6] = target: Lysosomal acid glucosylceramidase (Homo sapiens) (UniProt P04062); assay: Glucocerebrosidase-p2 (AID 348; in the data active = potency below about 10 µM; note: potency is the fitted concentration of half-maximal effect); settings: purified GBA, blue fluorogenic substrate, 40 min
Method in brief: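 Compounds titrated from 0.6 nM upwards against 0.2 nM enzyme in pH 5.9 citric acid/KH2PO4, taurocholate, tween-20; blue fluorogenic substrate 80 uM, 40 min room temperature, stopped and read Ex 365/Em 440 for AC50.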

[7] = Stat Signaling Pathway (AID 446; active = well fitted curve in either direction with a large enough effect, not every such curve was filed as active;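 note: ME-180 cervical cancer cells given 40 pM IL-6 alongside compound; SIE-controlled beta-lactamase reporter measured as 460/530 nm FRET emission ratio; % is set by controls: 0 for no effect and ±100 for the full control effect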); settings: ME-180 SIE beta-lactamase reporter, IL-6 stimulated, 5 h; at 7.69 µM (top of the series) unless noted
Method in brief: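 IL-6/STAT signaling read in ME-180 cells via an SIE beta-lactamase reporter. Stimulus was 40 pM IL-6 (its AC50) for 5 hrs, so both activation and inhibition register.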

[8] = target: Mitogen-activated protein kinase 10 (Mus musculus) (UniProt Q61831); assay: JNK3 AlphaScreen Assay (AID 530; active = well fitted curve in either direction with a large enough effect, not every such curve was filed as active;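 note: kinase came from lysate of stimulated human HepG2 cells; signal reports phosphorylation of biotinylated GST-cJun 1-79 at Ser73 with 10 µM ATP; % is set by controls: 0 for no effect and ±100 for the full control effect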)
Method in brief: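 Inhibitors reduce antibody binding to phosphorylated biotin-cJun, lowering AlphaScreen luminescence. Lysates from HepG2 cells pre-activated by IL-1beta plus TNF-alpha supplied JNK3; compounds were titrated.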

[9] = target: Cytochrome P450 3A4 (Homo sapiens) (UniProt P08684); assay: qHTS Assay for Inhibitors and Substrates of Cytochrome P450 3A4 (AID 884); note: nearly all actives have a fitted effect of over 50% in size; note: potency is the fitted concentration of half-maximal effect
Method in brief: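 20 nM human CYP3A4 with 25 uM Luciferin-PPXE (at KM) in 200 mM KPO4, preincubated 10 min with compound; NADPH regeneration started a 60 min RT reaction. Luciferin detected by luminescence, normalized to 57 uM ketoconazole as full inhibition.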

[10] = Confirmation and Secondary Assay for Modulators of Hemoglobin Beta Chain Splicing at IVS2 654 locus (AID 910);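 note: per-well total GFP intensity by laser scanning cytometry after 2-day treatment; % of control where 0% means no effect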
Method in brief: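 HeLa cells stably carrying EGFP interrupted by mutant beta-globin IVS2-654 intron (CMV-driven) were treated with compound for 2 days at 37C; corrected splicing was scored as total peak GFP intensity per well (488 nm excitation, 500-520 nm emission).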

[11] = Confirmation and Secondary Assay for Modulators of Hemoglobin Beta Chain Splicing at IVS2 705 locus (AID 930);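 note: HeLa cells stably expressing the EGFP-705 splicing reporter; GFP fluorescence per well restored by corrected splicing of the IVS2-705 intron in EGFP; % of control where 0% means no effect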
Method in brief: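 Stable HeLa line with EGFP disrupted by mutant beta-globin intron 2 (705). Overnight attachment, then 2 days of compound at 37C, 5% CO2. Signal: peak GFP intensity summed over objects 5-250 µm.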

[12] = qHTS Assay for Lipid Storage Modulators (AID 1519; calls by dose curve); settings: Drosophila S3 cells, BODIPY lipid droplet/cell ratio, laser cytometry, cells loaded with oleic acid
Method in brief: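 Cells seeded at 5,000 per well were treated with compounds over a concentration series and loaded with oleic acid (400 uM, as added). Lipid droplet fluorescence (488 nm excitation, 500-530 nm channel) was read by laser-scanning cytometry and normalized to 20 uM Triacsin C.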

[13] = target: Rap guanine nucleotide exchange factor 3 (Homo sapiens) (UniProt O95398); assay: Confirmatory qHTS for antagonist of cAMP-regulated guanine nucleotide exchange factor 3 (EPAC1) (AID 1645880);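 note: plate controls were DMSO only for no effect and full effect of the ATA control for full effect; nearly all actives have a fitted effect of over 55% in size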
Method in brief: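 Nucleotide exchange uses 100 nM EPAC1, 250 nM RAP1B-BODIPY-GDP and 50 uM GDP, with compounds in a concentration-titration series. After 5 min at room temperature, fluorescence (480 nm ex/540 nm em) is read every 5 min for 30 min. Data are normalized to control ATA and DMSO.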

[14] = target: Rap guanine nucleotide exchange factor 3 (Homo sapiens) (UniProt O95398); assay: Confirmatory qHTS for agonist of cAMP-regulated guanine nucleotide exchange factor 3 (EPAC1) (AID 1645881);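 note: EPAC1 catalysed release of BODIPY-GDP from Rap1B seen as fluorescence loss; 100% = effect of cAMP agonist control; nearly all actives have a fitted effect of over 75% in size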
[15] = target: Rap guanine nucleotide exchange factor 4 (Homo sapiens) (UniProt Q8WZA2); assay: Confirmatory qHTS for agonist of cAMP-regulated guanine nucleotide exchange factor 4 (EPAC2) (AID 1645884);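 note: nucleotide exchange releases bodipy-GDP from Rap1 and this lowers its fluorescence; % is set by controls: 0 for no effect and ±100 for the full control effect; nearly all actives have a fitted effect of over 65% in size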
[16] = target: Rap guanine nucleotide exchange factor 4 (Homo sapiens) (UniProt Q8WZA2); assay: Confirmatory qHTS for antagonist of cAMP-regulated guanine nucleotide exchange factor 4 (EPAC2) (AID 1645885); note: nearly all actives have a fitted effect of over 25% in size; note: potency is the fitted concentration of half-maximal effect
[17] = AP1 Signaling Pathway (AID 357; active = well fitted curve in either direction with a large enough effect, not every such curve was filed as active;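 note: ME-180 reporter cells stimulated with EGF at its EC50 level; % is set by controls: 0 for no effect and ±100 for the full control effect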); settings: ME-180 (cervical carcinoma) AP-1-bla reporter, EGF-induced, beta-lactamase ratio, 5 h; at 7.69 µM (top of the series) unless noted
Method in brief: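 Beta-lactamase reporter under AP-1 response element, ME-180 background. Stimulus: EC50 EGF. Compound exposure 5 h, 37 °C. Detection: CCF4, 2.5 h RT, 460/530 nm. Values: AC50 from titration.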

[18] = NFAT Signaling Pathway (AID 444; active = well fitted curve in either direction with a large enough effect, not every such curve was filed as active); settings: Jurkat NFAT-bla M1, carbachol, beta-lactamase ratio, 5 h; at 7.69 µM (top of the series) unless noted
Method in brief: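 Jurkat cells carrying an NFAT-driven β-lactamase reporter and co-transfected muscarinic M1 receptor were treated with compound plus carbachol (1 uM final, an EC50 level) for 5 h at 37 °C. CCF4 loading followed for 1 h at RT; 460/530 nm ratio gave %activity.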

[19] = target: 3',5'-cyclic-AMP phosphodiesterase 4B (Homo sapiens) (UniProt Q07343); assay: qHTS Assay for Inhibitors of PDE-IV (AID 607; active = well fitted activation curve with a large enough effect in the main read-out, with a control signal flat, not every such curve was filed as active; note: % of control where 0% means no effect)
Method in brief: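 Live HEK293 cells with a modified cyclic nucleotide-gated (CNG) channel report intracellular cAMP via membrane-potential dye fluorescence (ex 535/em 590 nm). Endogenous PDE-IV was targeted. Compounds were tested at up to 22.9 uM final; RO 20-1724 100 uM served as control.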

[20] = target: Ubiquitin carboxyl-terminal hydrolase 1 (Homo sapiens) (UniProt O94782); assay: Inhibitors of USP1/UAF1: Pilot qHTS (AID 504865);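 note: rhodamine fluorescence freed from ubiquitin-rhodamine substrate followed over time; top concentration of the series differs between compounds; % is set by controls: 0 for no effect and ±100 for the full control effect; nearly all actives have a fitted effect of over 35% in size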
Method in brief: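 Enzyme-free wells gave the negative control, while test wells held 1nM USP1/UAF1 preincubated with compound for 15 min at room temperature. Ub-Rho at 150nM final started the reaction, and fluorescence at 480/540 nm was recorded kinetically.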

[21] = measured here: cell count channel max response
[22] = measured here: lipid channel max response

Sequence of Rap guanine nucleotide exchange factor 4 (Homo sapiens) (Q8WZA2 whole entry, looked up): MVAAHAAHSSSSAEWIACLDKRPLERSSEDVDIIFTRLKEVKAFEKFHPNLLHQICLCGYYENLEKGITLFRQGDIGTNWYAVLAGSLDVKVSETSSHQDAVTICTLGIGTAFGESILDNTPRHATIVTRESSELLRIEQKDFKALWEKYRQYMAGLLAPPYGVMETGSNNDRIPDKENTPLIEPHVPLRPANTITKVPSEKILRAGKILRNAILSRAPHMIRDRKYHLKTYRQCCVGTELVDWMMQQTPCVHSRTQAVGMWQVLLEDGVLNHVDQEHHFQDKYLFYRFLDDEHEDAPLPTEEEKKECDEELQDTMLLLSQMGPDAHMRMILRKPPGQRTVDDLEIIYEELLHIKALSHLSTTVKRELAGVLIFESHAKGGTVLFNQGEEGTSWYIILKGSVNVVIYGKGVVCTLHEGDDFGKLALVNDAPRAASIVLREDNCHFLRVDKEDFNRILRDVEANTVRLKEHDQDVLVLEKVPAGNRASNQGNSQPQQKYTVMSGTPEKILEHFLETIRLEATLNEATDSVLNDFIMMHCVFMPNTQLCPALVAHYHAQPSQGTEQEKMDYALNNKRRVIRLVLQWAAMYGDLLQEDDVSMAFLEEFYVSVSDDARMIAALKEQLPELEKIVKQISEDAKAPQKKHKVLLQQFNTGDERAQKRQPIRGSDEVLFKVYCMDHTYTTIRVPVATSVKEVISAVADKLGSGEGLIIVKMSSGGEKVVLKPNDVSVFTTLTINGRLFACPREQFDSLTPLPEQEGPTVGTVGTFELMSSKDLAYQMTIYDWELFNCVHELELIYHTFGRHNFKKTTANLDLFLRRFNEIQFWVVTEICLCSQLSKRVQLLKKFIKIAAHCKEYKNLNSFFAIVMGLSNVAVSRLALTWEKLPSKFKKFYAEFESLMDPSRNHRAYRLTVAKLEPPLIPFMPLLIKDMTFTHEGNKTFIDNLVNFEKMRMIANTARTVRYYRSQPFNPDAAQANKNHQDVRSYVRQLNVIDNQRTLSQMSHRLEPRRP
Sequence of Rap guanine nucleotide exchange factor 3 (Homo sapiens) (O95398 whole entry, looked up): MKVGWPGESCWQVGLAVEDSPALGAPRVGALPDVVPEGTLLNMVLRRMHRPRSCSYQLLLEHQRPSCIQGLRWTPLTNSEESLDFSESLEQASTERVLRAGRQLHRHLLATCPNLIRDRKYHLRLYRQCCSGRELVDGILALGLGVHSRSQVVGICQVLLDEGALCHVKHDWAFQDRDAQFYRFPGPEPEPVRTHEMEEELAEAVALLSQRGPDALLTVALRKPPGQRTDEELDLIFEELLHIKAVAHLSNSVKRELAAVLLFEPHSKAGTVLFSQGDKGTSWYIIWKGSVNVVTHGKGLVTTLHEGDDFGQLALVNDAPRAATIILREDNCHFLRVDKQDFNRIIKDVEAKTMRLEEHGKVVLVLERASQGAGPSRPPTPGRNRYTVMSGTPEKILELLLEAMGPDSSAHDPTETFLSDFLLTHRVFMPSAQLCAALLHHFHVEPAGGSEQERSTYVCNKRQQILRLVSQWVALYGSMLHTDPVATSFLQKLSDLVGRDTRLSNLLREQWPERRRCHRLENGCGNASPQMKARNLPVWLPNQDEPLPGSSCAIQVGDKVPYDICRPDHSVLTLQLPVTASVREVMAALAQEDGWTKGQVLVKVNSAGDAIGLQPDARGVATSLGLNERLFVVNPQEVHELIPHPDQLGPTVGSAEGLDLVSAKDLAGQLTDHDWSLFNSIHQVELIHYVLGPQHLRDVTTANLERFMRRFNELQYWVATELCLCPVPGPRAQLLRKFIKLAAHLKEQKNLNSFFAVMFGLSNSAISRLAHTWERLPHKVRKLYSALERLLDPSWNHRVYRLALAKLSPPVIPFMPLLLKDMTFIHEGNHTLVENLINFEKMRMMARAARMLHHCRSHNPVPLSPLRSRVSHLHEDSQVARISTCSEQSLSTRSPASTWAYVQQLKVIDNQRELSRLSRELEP
Sequence of Cytochrome P450 1A2 (Homo sapiens) (P05177 whole entry, looked up): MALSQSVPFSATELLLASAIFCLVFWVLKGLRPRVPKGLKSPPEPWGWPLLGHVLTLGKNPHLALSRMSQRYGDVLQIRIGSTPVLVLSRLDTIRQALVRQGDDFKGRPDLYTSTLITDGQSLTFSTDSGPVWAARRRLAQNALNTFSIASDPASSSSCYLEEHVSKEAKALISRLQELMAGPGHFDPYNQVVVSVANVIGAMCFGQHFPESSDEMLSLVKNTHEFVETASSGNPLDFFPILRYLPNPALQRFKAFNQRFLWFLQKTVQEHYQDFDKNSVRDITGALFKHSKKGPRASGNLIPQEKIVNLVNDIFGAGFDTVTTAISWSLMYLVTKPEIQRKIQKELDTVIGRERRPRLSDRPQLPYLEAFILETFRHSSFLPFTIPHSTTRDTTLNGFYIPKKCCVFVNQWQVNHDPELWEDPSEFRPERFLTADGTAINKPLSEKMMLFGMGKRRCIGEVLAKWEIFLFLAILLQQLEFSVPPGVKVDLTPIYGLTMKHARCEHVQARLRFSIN
Sequence of Cytochrome P450 3A4 (Homo sapiens) (P08684 whole entry, looked up): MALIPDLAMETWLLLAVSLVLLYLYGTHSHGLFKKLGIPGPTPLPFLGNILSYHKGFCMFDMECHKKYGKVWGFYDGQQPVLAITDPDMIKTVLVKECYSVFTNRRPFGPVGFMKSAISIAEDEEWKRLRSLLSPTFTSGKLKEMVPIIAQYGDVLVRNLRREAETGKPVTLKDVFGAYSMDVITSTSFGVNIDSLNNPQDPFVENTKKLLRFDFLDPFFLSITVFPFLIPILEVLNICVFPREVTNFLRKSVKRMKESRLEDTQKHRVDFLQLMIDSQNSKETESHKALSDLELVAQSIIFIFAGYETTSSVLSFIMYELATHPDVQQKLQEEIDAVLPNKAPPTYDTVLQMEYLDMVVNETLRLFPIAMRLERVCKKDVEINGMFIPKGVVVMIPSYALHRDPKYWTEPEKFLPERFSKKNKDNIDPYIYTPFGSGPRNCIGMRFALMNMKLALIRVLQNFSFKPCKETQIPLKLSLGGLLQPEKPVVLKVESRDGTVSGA
Sequence of 3',5'-cyclic-AMP phosphodiesterase 4B (Homo sapiens) (Q07343 whole entry, looked up): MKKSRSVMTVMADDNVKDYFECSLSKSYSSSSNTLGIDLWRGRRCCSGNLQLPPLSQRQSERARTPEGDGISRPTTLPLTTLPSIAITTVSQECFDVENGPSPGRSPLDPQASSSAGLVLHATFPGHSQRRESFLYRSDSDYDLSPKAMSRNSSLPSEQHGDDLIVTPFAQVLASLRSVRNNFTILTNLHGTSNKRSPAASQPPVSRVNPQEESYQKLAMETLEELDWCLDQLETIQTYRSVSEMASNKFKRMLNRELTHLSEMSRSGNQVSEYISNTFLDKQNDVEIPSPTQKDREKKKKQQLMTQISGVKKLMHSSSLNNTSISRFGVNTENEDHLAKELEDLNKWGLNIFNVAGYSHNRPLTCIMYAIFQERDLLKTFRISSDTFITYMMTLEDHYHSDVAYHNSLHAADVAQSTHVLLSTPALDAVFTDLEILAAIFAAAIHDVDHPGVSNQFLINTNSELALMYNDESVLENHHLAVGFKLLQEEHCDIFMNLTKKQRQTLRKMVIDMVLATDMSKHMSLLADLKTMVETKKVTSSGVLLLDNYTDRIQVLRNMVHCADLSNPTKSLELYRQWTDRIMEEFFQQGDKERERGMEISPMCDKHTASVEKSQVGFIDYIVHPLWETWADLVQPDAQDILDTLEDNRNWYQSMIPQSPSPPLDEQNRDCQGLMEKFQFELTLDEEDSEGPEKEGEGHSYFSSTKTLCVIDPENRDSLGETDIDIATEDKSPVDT
Sequence of Ubiquitin carboxyl-terminal hydrolase 1 (Homo sapiens) (O94782 whole entry, looked up): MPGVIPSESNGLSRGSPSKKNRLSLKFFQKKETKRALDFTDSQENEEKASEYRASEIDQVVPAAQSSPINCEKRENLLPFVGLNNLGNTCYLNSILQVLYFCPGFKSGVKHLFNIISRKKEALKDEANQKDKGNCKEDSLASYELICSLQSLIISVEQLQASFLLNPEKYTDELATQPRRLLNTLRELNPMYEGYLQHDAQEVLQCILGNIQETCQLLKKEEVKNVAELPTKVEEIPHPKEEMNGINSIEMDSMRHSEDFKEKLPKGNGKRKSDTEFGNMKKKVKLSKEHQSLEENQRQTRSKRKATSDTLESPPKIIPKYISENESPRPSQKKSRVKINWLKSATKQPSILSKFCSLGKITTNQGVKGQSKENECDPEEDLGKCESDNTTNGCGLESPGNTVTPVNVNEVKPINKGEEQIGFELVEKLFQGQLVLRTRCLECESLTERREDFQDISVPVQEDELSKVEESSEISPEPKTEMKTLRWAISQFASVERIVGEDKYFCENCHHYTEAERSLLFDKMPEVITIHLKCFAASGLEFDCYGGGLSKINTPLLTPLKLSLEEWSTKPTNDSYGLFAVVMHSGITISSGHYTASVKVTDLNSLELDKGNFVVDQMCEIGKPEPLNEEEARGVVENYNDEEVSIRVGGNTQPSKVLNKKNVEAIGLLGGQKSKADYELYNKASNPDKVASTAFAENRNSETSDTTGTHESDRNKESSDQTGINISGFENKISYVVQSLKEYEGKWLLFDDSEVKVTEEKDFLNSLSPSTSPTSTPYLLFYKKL
Sequence of Lysosomal acid glucosylceramidase (Homo sapiens) (P04062 whole entry, looked up): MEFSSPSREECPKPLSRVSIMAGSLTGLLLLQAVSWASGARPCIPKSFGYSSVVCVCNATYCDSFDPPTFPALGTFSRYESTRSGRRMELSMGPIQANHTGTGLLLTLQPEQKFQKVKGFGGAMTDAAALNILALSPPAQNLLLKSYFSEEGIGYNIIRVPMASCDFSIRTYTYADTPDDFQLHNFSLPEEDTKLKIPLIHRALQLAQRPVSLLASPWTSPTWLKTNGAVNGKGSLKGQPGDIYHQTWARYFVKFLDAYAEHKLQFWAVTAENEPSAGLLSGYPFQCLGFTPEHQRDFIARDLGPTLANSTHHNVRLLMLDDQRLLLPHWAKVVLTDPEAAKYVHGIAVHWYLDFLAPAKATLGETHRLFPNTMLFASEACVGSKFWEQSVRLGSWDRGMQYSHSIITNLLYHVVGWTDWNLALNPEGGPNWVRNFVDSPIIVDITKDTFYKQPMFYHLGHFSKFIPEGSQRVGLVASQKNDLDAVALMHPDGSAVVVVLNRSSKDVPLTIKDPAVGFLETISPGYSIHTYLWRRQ

C=CCNC(=O)c1cc([N+](=O)[O-])cc2c(=O)[nH]c(Nc3ccc(Cl)c(Cl)c3)nc12
inactive: Potency [1] | outcome [2]

CCCC[P+](CCCC)(CCCC)Cc1ccc(NC(=O)[C@@H](Cc2ccc3ccccc3c2)NC(=NC2CCCCC2)NC2CCCCC2)cc1
inactive: Potency [4] > 46 µM | Potency [5] > 46 µM | Potency [1] | outcome [2]
active: Potency [3] 31.6 µM

CN(Cc1ccco1)c1ncnc2ccc(-c3ccc4c(c3)OCO4)cc12
-9.61%: max response [12, 21]
inactive: Potency [6] > 11.4 µM | activity, negative = inhibition [7] -7.17% | Potency [4] > 46 µM | Potency [5] > 46 µM | Potency [8] | Potency [1] | Potency [10] | outcome [11] | activity change, negative = inhibition ([12]; at 57.5 µM (top of the series)) 2.26% | Potency [13] | Potency [14] | Potency [15]
13.9 µM (active) and inactive: Potency [16]
active: Potency [3] 0.501 µM | Potency [9] 2.51 µM
-5.56%: max response [12, 22]

N[C@H](Cn1ccc(=O)c(O)c1)C(=O)O
-7.92% and -12.4%: max response [12, 22]
-5.27% and -11.5%: max response [12, 21]
inactive: activity change, negative = inhibition [17] 2.81% [at 17.2 µM] | activity change, negative = inhibition [18] -2.41% [at 17.2 µM] | activity, negative = inhibition [7] 3.76% [at 17.2 µM] | Potency [4] > 20.6 µM and > 46 µM | Potency [5] > 20.6 µM and > 46 µM | Potency [8] | Potency [19] | activity change, negative = inhibition ([12]; at 25.7 µM (top of the series)) -2.4% | activity change, negative = inhibition ([12]; at 57.5 µM (top of the series)) -2.6% | Potency [20]

O=c1ccc2cc(O)c(O)cc2o1
-16.4% and -4.98%: max response [12, 21]
-18.9% and -8.28%: max response [12, 22]
inactive: activity change, negative = inhibition [17] 12.2% [at 17.2 µM] | activity change, negative = inhibition [18] 28.9% [at 17.2 µM] | Potency [4] > 20.6 µM | Potency [5] > 20.6 µM | Potency [8] | Potency [19] | Potency [9] | Potency [1] | Potency [10] | activity change, negative = inhibition ([12]; at 25.7 µM (top of the series)) -3.37% | activity change, negative = inhibition ([12]; at 57.5 µM (top of the series)) -7.91% | Potency [20]

COc1cc2ccc(=O)oc2cc1O
active: Potency [3] 5.01 µM and 12.6 µM
-18% and -2.53%: max response [12, 21]
-21.2% and 0.189%: max response [12, 22]
inactive: Potency [4] > 20.6 µM and > 46 µM | Potency [5] > 20.6 µM and > 46 µM | Potency [8] | Potency [19] | Potency [9] | Potency [10] | outcome [11] | activity change, negative = inhibition ([12]; at 25.7 µM (top of the series)) -4.36% | activity change, negative = inhibition ([12]; at 57.5 µM (top of the series)) 6.76% | Potency [20] | Potency [13] | Potency [14] | Potency [15] | Potency [16]

CC[C@@H]1Cn2c(c3nc(-c4ccccc4)nc-3n(C)c2=O)N1
inactive: Potency [9] | outcome [2]
active: Potency [1] 12.6 µM

COc1cc2c(cc1OC)C(=O)Cc1ccc3c(c1CN(C)CC2)OCO3
inactive: Potency [3] | Potency [4] > 46 µM | Potency [5] > 46 µM | Potency [8] | Potency [19] | Potency [9] | outcome [2]

Cc1cc(C)c(S(=O)(=O)Nc2ccccc2C(F)(F)F)c(C)c1
active: Potency [3] 31.6 µM | Potency [9] 2.51 µM
inactive: Potency [4] > 46 µM | Potency [5] > 46 µM | Potency [1] | outcome [2]
